# Experimental data published in PubChem BioAssay (NCI).
# The panel holds about 83,000 compounds, 20% with a hit somewhere; the sample as a whole holds those more often.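 96-well plates, one dose, 48 hours. Percent growth reported; active if below 10.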 Values without a mark were called inactive. Active and inactive are the calls of the source.
# Columns and labels:
# Assay in all cases: NCI-60 one-dose screen, 48 h (100 = growth as untreated, 0 = no growth, -100 = all killed)
# NCI-H23 lung = settings: 10 µM unless noted
# NCI-H226 lung = settings: 10 µM unless noted
# NCI-H322M lung = settings: 10 µM unless noted
# HOP-62 NSCLC = settings: 10 µM unless noted
# NCI-H460 lung = settings: 10 µM unless noted
# HOP-92 NSCLC = settings: 10 µM
# NCI-H522 lung = settings: 10 µM unless noted
# A549/ATCC NSCLC = settings: 10 µM unless noted
# 786-0 renal = settings: 10 µM unless noted
# COLO 205 colon = settings: 10 µM unless noted
# DU-145 prostate = settings: 10 µM unless noted
# K-562 leukemia = settings: 10 µM unless noted
# MALME-3M melanoma = settings: 10 µM unless noted
# MDA-MB-231 breast = settings: 10 µM unless noted
# SF-268 CNS = settings: 10 µM unless noted
# SF-295 CNS = settings: 10 µM unless noted
# SF-539 CNS = settings: 10 µM unless noted
# UACC-257 melanoma = settings: 10 µM unless noted
SMILES,growth (NCI-H23 lung),growth (NCI-H226 lung),growth (NCI-H322M lung),growth (HOP-62 NSCLC),growth (NCI-H460 lung),growth (HOP-92 NSCLC),growth (NCI-H522 lung),growth (A549/ATCC NSCLC),growth (786-0 renal),growth (COLO 205 colon),growth (DU-145 prostate),growth (K-562 leukemia),growth (MALME-3M melanoma),growth (MDA-MB-231 breast),growth (SF-268 CNS),growth (SF-295 CNS),growth (SF-539 CNS),growth (UACC-257 melanoma)
CCOC(=O)C1=NNC(c2ccc(Cl)cc2)C1C(=O)N1C(=S)NC(=O)C1CC(C)C (stereo unspecified),99.3%,92%,94.7%,92.8%,105%,90.2%,88.4%,110%,108%,109%,107%,98.4%,104%,86.2%,98.3%,106%,104%,116%
O=C1[C@@H]2Cc3c([nH]c4ccccc34)[C@H](c3c(Cl)cccc3Cl)N2C(=O)CN1C1CCN(CC2CCCCC2)CC1,91.3%,85.9%,83.5%,104%,12.7%,64.8%,24.1%,64.4%,46.6%,96.2%,34.4%,1.73% (active),80.6%,50%,75.2%,105%,68.8%,91.4%
C=CCn1c(SCC(=O)Nc2ccc(C(=O)/C=C/c3ccc(Cl)cc3)cc2)nnc1-c1c[nH]c2ccccc12,77.8%,68%,88%,88.8%,95.1%,79.9%,73.4%,64.8%,106%,107%,90.6%,50.7%,83%,81.5%,64%,46%,75.8%,99.6%
CCOP(=O)(OCC)OC[C@]12CCC(C)(C)C=C1[C@H]1CC[C@@H]3[C@@]4(C)CC[C@H](OP(=O)(OCC)OCC)C(C)(C)[C@@H]4CC[C@@]3(C)[C@]1(C)CC2,-38.4% (active),-72.3% (active),1.63% (active),-38.3% (active),-62.2% (active),-65.2% (active),-59.1% (active),-45.3% (active),-59.7% (active),-43.1% (active),-70.2% (active),4.74% (active),-12.8% (active),-55.2% (active),-59.7% (active),-66.2% (active),-84.1% (active),-8.01% (active)
CCCCCc1ccc(S(=O)(=O)Nc2cc(-c3csc(NC(=O)CN4CCN(C)CC4)n3)ccc2N2CCN(C)CC2)cc1,45.1%,71.8%,6.19% (active),42.5%,-56% (active),49.9%,-39.5% (active),15.7%,-50.9% (active),-51.2% (active),15.9%,1.1% (active),-91.4% (active),-52.7% (active),-33.5% (active),-63.9% (active),-86.2% (active),-58.4% (active)
C=C(C=O)[C@@H]1CC[C@]2(C)[C@H](CC=C3[C@H]4[C@@H](C)[C@H](C)CC[C@]4(C(=O)OC)CC[C@]32C)[C@@]1(C)CCC#N,-6.81% (active),-44.8% (active),32.9%,20.7%,1.89% (active),-31.6% (active),-1.56% (active),80.6%,5.57% (active),3.46% (active),16.7%,8.57% (active),-63.6% (active),-21.9% (active),20%,7.53% (active),-61.4% (active),-20.3% (active)
N#Cc1cccc(CN2CCC3=C(C2)C(=O)N(Cc2ccc(Cl)cc2)C2=NCCN23)c1,30.8%,35%,50.8%,31.8%,15%,29%,23.1%,27.2%,44.7%,-41% (active),28.5%,23.3%,50.4%,31.7%,36%,8.53% (active),41.7%,10.7%
Cc1ccc2c(c1)C13C(=C2Br)CCCN1C(=O)c1ccccc13 (stereo unspecified),92.8%,92.3%,97.5%,96.9%,105%,78.8%,80.8%,98.1%,84.3%,108%,102%,46.3%,85.3%,93.7%,90.6%,94.2%,98.4%,93.3%
NC(N)=Nc1ccc(Oc2ccc(Nc3ccc(Cl)c(C(F)(F)F)c3)cc2)cc1,11.8%,48.9%,68.5%,76.4%,-0.702% (active),34.1%,18.2%,31.1%,34.6%,20%,39%,7.03% (active),61.7%,28.4%,39%,22.3%,25.5%,68.3%
O=C1[C@H]2Cc3c([nH]c4ccccc34)[C@@H](c3c(Cl)cccc3Cl)N2C(=O)CN1C1CCN(CC2CCCCC2)CC1,94.5%,86.1%,94.7%,93.3%,63.6%,54.9%,101%,94.3%,83.2%,105%,48.9%,9.76% (active),85.5%,75%,84.4%,105%,95.4%,110%
O=C(NNc1nc2cc(F)cc(F)c2n2cccc12)c1cnccn1,24.6%,29.3%,30.2%,14.5%,1.69% (active),26.1%,0.755% (active),15%,14.3%,6.31% (active),22.4%,14.3%,23.1%,33.4%,21.9%,10.9%,7.61% (active),3.96% (active)
N#Cc1cnc2ccc(-c3cnc4[nH]ncc4c3)cc2c1N1CCc2cc(F)c(Cl)cc21,7.08% (active),-0.212% (active),15.3%,3.97% (active),3.18% (active),-7.43% (active),1.37% (active),9.1% (active),11%,12%,7.85% (active),16.6%,0.688% (active),10.9%,8.85% (active),-18.8% (active),-27.1% (active),36%
O=C(NCCn1ccnc1)c1ccc(-c2nc3ccc4[nH]ncc4c3c3c2CCCC3)cc1,71%,69.7%,83.8%,55.4%,59.9%,46.9%,3.21% (active),97.3%,75.6%,56.1%,62.7%,24.1%,41.9%,66.1%,48%,77.1%,50.9%,92.9%
NC(N)=Nc1ccc(Oc2cccc(NC(N)=Nc3ccc(Cl)c(C(F)(F)F)c3)c2)cn1,39.4%,71.9%,37.9%,52.1%,19.9%,-1.32% (active),9.96% (active),42.6%,70.3%,22.7%,63.7%,19.7%,57.9%,43.8%,19.6%,40.7%,36.6%,61.2%
COc1cccc(/C=C(/C)c2ccc3cccc(OC)c3[o+]2)c1O,105%,103%,98.8%,106%,102%,91%,93.6%,102%,98.5%,118%,107%,97.2%,105%,89.8%,95.3%,101%,103%,110%
C=CCn1c(SCC(=O)Nc2ccc(C(=O)/C=C/c3ccc(Br)cc3)cc2)nnc1-c1c[nH]c2ccccc12,90%,84.7%,93.7%,92.7%,95.4%,86.4%,82.5%,73.5%,102%,109%,91.6%,66.8%,91%,86.2%,70.7%,90.2%,88.2%,107%
C=CCn1c(SCC(=O)Nc2ccc(C(=O)/C=C/c3ccc(C)cc3)cc2)nnc1-c1c[nH]c2ccccc12,97.7%,78.1%,97.1%,94.4%,102%,86.3%,81.3%,75.9%,103%,112%,98.4%,61.1%,95%,89%,79.4%,66.9%,90.9%,112%
